Data from PubChem BioAssay (EPA / NIEHS).
More than one record can exist for a structure, and the calls need not agree. Activity calls are given as the source filed them. How the source made its calls: active means hit-call score of the fitted dose curve at least 0.9, where 1 is the maximum; inactive means score below 0.9.

The compounds below were run on Interleukin-6 (IL6), IL6 (gene 3569) (assay: BSK_CASM3C_IL6: BioMAP Diversity Plus: CASM3C Assay for Interleukin-6 (IL6) Biomarker Activity for (AID 2283040)). Details: primary human coronary artery smooth muscle cells; actives raise or lower the signal.

SMILES | outcome | AC50
CCCCC(CC)COC(=O)CCCCC(=O)OCC(CC)CCCC (centres undefined) | inactive | –
Nc1cccc2c(N)cccc12 | inactive | –
CCCCC(CC)COC(=O)CCCCC(=O)OCc1ccccc1 (centres undefined) | inactive | –
Oc1cc2ccccc2c2ccccc12 | – | 8.56 µM (active)
CC(O)CO (centres undefined) | inactive | –
CN1CCN(c2ccccc2/C=C2\SCCN(c3ccc(Cl)c(Cl)c3)C2=O)CC1 | inactive | –
O=c1c(-c2ccc(O)cc2)coc2cc(O)ccc12 | inactive | –
Cc1oc(-c2ccccc2)nc1CCOc1ccc(C[C@H](Nc2ccccc2C(=O)c2ccccc2)C(=O)O)cc1 | – | 29.9 µM (active)
CCC(=C(c1ccc(O)cc1)c1ccc(OCCN(C)C)cc1)c1ccccc1 | – | 24.6 µM (active)
c1ccc2cc3c(ccc4ccccc43)cc2c1 | inactive | –
O=[N+]([O-])c1ccc(O)cc1 | inactive | –
O=C(O)c1ccccc1C(c1ccc(O)cc1)c1ccc(O)cc1 | inactive | –
CCCCCCCCCCCCc1ccccc1S(=O)(=O)O | inactive | –
NC(=O)N1C(=O)C(C(=O)c2cc(Cl)cs2)c2cc(F)c(Cl)cc21 (centres undefined) | inactive | –
CC1=C(/C=C/C(C)=C/C=C/C(C)=C/C(=O)O)C(C)(C)CCC1 | – | 2.7 µM (active)
CC[C@H](c1ccc(O)cc1)[C@@H](CC)c1ccc(O)cc1 | inactive | –
CC(C)(C)CC(C)(C)c1ccc(O)c(-n2nc3ccccc3n2)c1 | inactive | –

SMILES | outcome | AC50
CCCCCCCCOC(=O)CCCCCCCCC(=O)OCCCCCCCC | inactive | –
CCc1nn(C2CCCCC2)c2cc(C3(C#N)CCC(C(=O)O)CC3)ccc12 (centres undefined) | – | 11.1 µM (active)
CN1CCC[C@H]1c1cccnc1 | inactive | –
CCCCCCCCCCCCN1CCCC1=O | inactive | –
C#C[C@]1(O)CC[C@H]2[C@@H]3CCC4=CC(=O)CC[C@@H]4[C@H]3CC[C@@]21C | inactive | –
CC#C[C@]1(O)CC[C@H]2[C@@H]3CCC4=CC(=O)CCC4=C3[C@@H](c3ccc(N(C)C)cc3)C[C@@]21C | inactive | –
COc1ccc([N+](=O)[O-])cc1N | inactive | –
CC(=O)NC1(c2cccc(F)c2)CCN(CC[C@@]2(c3ccc(Cl)c(Cl)c3)CN(c3ccccc3)C(=O)CO2)CC1 | – | 8.45 µM (active)
OC1CCC(C2CCCCC2)CC1 (centres undefined) | inactive | –
CC(C)(C)c1ccc(O)c(C(C)(C)C)c1 | – | 13.6 µM (active)
CC[C@H](C)[C@@H](C(=O)O)n1sc2ccccc2c1=O | inactive | –
OC1CCCCC1 | inactive | –
O=C(O)Cc1cc(I)c(Oc2cc(I)c(O)c(I)c2)c(I)c1 | – | 21.7 µM (active)
c1ccc2c(c1)Cc1ccccc1-2 | inactive | –
C=C(C)C(=O)OCCC(F)(F)C(F)(F)C(F)(F)C(F)(F)C(F)(F)C(F)(F)F | inactive | 20 µM (active)
CCCOc1sc(C(=O)N2CCC(c3cc(CN)ccc3F)CC2)c(C)c1Br | – | 27.4 µM (active)
